A short description of assay [1]: qHTS Validation Assay to Find Inhibitors of Chronic Active B-Cell Receptor Signaling (AID 485345; active = well fitted curve in the direction sought with a large enough effect in the main read-out, with a control signal flat, not every such curve was filed as active;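 also: 0% = untreated basal cells and 100% = 10 µM MG-132 proteasome inhibitor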). In a few lines: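 TMD8 ABC-DLBCL cells stably carrying doxycycline-inducible IkappaBalpha–green luciferase fusion plus unfused red luciferase; compounds 46 uM to 3 nM, 4 h at 37C with doxycycline. Corrected green/red luminescence ratio normalized to 10 uM MG-132 and basal cell wells; curves fitted.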

Assay [2] deals with Beta-2 adrenergic receptor (Homo sapiens) (UniProt P07550). The assay is described as follows: qHTS validation assay of beta-arrestin-biased ligands of beta2-adrenergic receptor (AID 485366). Also: 0% is about no effect. A digest of the protocol: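 Agonist activity is measured as luciferase luminescence downstream of beta-arrestin recruitment to recombinant beta2-AR in Tango cells. Exposure lasts 18 hr at 37 degrees C, and curves are categorized by r2, response size and activity.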
Beta-2 adrenergic receptor (Homo sapiens), sequence (P07550 whole entry, looked up): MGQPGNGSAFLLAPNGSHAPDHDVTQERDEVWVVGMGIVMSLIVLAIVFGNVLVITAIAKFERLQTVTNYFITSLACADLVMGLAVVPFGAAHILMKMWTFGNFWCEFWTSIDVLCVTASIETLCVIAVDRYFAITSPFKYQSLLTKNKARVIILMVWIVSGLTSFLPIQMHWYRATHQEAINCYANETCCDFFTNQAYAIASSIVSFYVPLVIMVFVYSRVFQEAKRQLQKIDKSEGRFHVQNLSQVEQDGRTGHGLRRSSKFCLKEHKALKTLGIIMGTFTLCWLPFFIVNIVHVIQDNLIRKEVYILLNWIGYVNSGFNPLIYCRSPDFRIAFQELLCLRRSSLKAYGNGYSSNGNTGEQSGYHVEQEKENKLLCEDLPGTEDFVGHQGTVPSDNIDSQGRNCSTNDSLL

The target in assay [3] is ATP-dependent 6-phosphofructokinase (Trypanosoma brucei brucei) (UniProt O15648). As to the kind of experiment: qHTS Validation Assay to Find Inhibitors of T. brucei phosphofructokinase (AID 485368). The following applies: outcome: dose series up to 57.5 µM. In a few lines: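 Inhibition derived from concentration-response curves of luminescence, ranked by r2, response size and curve class; the underlying reaction used 1.25 nM PFK, 0.1 mM ATP and 0.5 mM F6P, 45 min, room temperature.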
ATP-dependent 6-phosphofructokinase (Trypanosoma brucei brucei), sequence (O15648 whole entry, looked up): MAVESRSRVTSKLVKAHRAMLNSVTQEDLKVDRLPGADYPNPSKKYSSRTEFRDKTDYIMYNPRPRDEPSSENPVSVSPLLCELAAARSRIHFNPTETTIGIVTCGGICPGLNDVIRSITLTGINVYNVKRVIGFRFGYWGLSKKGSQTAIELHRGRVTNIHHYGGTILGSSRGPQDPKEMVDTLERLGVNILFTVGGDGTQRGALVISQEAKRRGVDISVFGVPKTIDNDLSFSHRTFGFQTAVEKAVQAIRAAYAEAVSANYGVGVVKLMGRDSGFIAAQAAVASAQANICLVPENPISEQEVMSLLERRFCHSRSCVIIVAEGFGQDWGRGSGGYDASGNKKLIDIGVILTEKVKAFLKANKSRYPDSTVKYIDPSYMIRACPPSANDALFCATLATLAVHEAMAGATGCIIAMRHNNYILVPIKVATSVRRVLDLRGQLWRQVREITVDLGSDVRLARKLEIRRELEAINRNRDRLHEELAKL

A short description of assay [4]: Quantitative high throughput screen for delayed death inhibitors of the malarial parasite plastid, 96 hour incubation (AID 488745).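 Also: luciferase-expressing P. falciparum in erythrocytes at 2% hematocrit and 0.1% parasitemia; series mostly up to about 29 µM; % is scaled to controls: 0 for no effect and ±100 for the full control effect; nearly all actives have a fitted effect of over 70% in size.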 A digest of the protocol: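 Readout is firefly luciferase luminescence from an integrated reporter in P. falciparum; lower signal marks inhibited growth. Cultures at 2% hematocrit and 0.1% parasitemia were treated with compound across two generations (96 h, 37 C, 5% CO2).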

Assay [5] in a line: Quantitative high throughput screen for delayed death inhibitors of the malarial parasite plastid, 48 hour incubation (AID 488752). Also: % is scaled to controls: 0 for no effect and ±100 for the full control effect; nearly all actives have a fitted effect of over 65% in size. A digest of the protocol:
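First, compound was pinned into RPMI 1640 medium containing 0.5% Albumax. Next, reporter-parasite-infected erythrocytes were added to 2% hematocrit and 0.1% parasitemia. After 48 h at 37 C under 5% CO2, luciferase detection reagent was added and luminescence read.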

Assay [6] concerns the target Thioredoxin reductase 1, cytoplasmic (Rattus norvegicus) (UniProt O89049). As to the kind of experiment: qHTS Assay for Substrates of Mammalian Selenoprotein Thioredoxin Reductase 1 (TrxR1) (AID 488772).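 Also: series mostly up to about 57 µM; 0% is about no effect; a drop in NADPH fluorescence below the no-compound background marks a TrxR1 substrate.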 A digest of the protocol: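 In this dual-purpose format, potential substrates are identified from the first fluorescence read after selenite addition, not from the 8-minute delta. Rat enzyme is preincubated with NADPH and then with compound at ~22 deg C.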

Assay [7] has the same target. The assay is described as follows: qHTS Assay for Inhibitors of Mammalian Selenoprotein Thioredoxin Reductase 1 (TrxR1) (AID 488773).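 Also: drop in NADPH fluorescence over an 8 min run after selenite addition; series mostly up to about 57 µM; % is scaled to controls: 0 for no effect and ±100 for the full control effect; nearly all actives have a fitted effect of over 40% in size.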 The following applies: Potency: inhibition. In a few lines:
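Inhibition is scored from the loss of NADPH fluorescence between first and last reads of an 8-min kinetic run. Selenite (400 uM) was the substrate, added after 15 min compound preincubation at room temperature.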
For orientation: Quantitative high-throughput screening tests each substance at several concentrations.

Assay [8] deals with Flap endonuclease 1 (Homo sapiens) (UniProt P39748). As to the kind of experiment: qHTS Validation Assay for the Inhibitors of Human Flap endonuclease 1 (FEN1) (AID 488816). Also: % is scaled to controls: 0 for no effect and ±100 for the full control effect. In a few lines:
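Enzyme reagent 10 nM; cpds pinned; 15 min RT preinc.; substrate 50 nM final; reads t=0 and 15 min; no-enzyme buffer wells as neg. control; normalized data, 4-parameter Hill fit.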

The target in assay [9] is M-phase phosphoprotein 8 (Homo sapiens) (UniProt Q99549). The assay is described as follows: qHTS Validation Assay for Inhibitors for MPP8 Chromodomain Interactions with Methylated Histone Tails (AID 488949).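 Also: AlphaScreen signal from MPP8 chromodomain bound to biotinylated H3K9me3 peptide; top concentration of the series differs between compounds; % is scaled to controls: 0 for no effect and ±100 for the full control effect; nearly all actives have a fitted effect of over 55% in size.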 In a few lines:
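AlphaScreen proximity signal from streptavidin donor and Ni-chelate acceptor beads (10 ug/mL each) reported binding of MPP8 to trimethyl-K9 H3(1-18) peptide, both at 50 nM. The complex formed 30 min before a 30 min compound exposure at room temperature, in PBS pH 7.4.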

In assay [10] the target is Chromobox protein homolog 1 (Homo sapiens) (UniProt P83916). As to the kind of experiment: qHTS Validation Assay for Inhibitors of HP1-beta Chromodomain Interactions with Methylated Histone Tails (AID 488953).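 Also: loss of AlphaScreen luminescence from HP1-beta binding biotinylated H3K9me3 peptide; series mostly up to about 110 µM; % is scaled to controls: 0 for no effect and ±100 for the full control effect; nearly all actives have a fitted effect of over 50% in size.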 In a few lines:
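Disruption of preformed HP1-beta:H3K9me3 peptide complexes (both 50 nM, PBS pH 7.4 with 0.01% Tween-20) is measured by AlphaScreen after 30 min compound exposure at room temperature, using streptavidin donor and nickel chelate acceptor beads at 10 ug/mL final.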

Assay [11] deals with Methanococcus maripaludis chaperonin (MmCpn) (UniProt Q6LX38). The assay is described as follows: High-Throughput Screening for Modulators of Cytosolic Chaperonin Activity: MmCpn Primary Screen (AID 488978).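 Also: 50 nM MmCpn enzyme hydrolysing 30 µM ATP at 37 °C; 0% is about no effect.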 A digest of the protocol:
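ATPase activity of 50 nM MmCpn was assayed with 30 uM ATP, 10 minutes at 37C, after a 5 min compound preincubation at room temperature. ADP production was read as HTRF emission at 590 and 665 nm.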

For assay [12], the target named is Transient receptor potential cation channel subfamily V member 1 (Homo sapiens) (UniProt Q8NER1). The assay is described as follows: HTS Assay for Compounds that Act as Enhancers of the Vanilloid Receptor 1 (AID 488979). Also: 0% is about no effect. A digest of the protocol: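 TRPV1 cells loaded with Fluo-8 calcium dye; compound added and Ca2+ signal (ex 480/em 520 nm) followed 3 min, then capsaicin at EC20 added and read 2 more min to detect enhancement.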
Transient receptor potential cation channel subfamily V member 1 (Homo sapiens), sequence (Q8NER1 whole entry, looked up): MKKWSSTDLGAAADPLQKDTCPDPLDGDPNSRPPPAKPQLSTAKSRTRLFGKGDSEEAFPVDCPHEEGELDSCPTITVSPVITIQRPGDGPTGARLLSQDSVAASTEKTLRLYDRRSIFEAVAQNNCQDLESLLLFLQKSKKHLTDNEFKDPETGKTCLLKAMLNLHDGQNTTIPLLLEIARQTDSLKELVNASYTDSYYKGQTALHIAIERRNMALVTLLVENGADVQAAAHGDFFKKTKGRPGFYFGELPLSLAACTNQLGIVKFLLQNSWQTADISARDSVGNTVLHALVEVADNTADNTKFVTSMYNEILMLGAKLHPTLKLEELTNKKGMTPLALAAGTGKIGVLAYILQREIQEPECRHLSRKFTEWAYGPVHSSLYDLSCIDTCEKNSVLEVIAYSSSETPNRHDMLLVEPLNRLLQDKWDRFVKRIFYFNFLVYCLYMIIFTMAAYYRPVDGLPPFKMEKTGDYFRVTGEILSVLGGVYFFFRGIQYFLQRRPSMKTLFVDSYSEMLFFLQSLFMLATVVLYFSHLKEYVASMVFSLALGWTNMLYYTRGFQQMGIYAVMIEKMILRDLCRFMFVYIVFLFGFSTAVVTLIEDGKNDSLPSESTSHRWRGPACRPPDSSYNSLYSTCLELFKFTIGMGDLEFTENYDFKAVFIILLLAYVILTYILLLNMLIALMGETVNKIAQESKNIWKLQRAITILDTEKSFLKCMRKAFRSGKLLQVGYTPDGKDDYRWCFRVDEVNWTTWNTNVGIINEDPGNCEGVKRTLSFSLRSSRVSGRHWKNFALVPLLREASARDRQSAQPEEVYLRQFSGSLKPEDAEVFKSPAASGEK

Assay [13] deals with D(1A) dopamine receptor (Homo sapiens) (UniProt P21728). As to the kind of experiment: HTS Assay for Allosteric Agonists of the Human D1 Dopamine Receptor: Primary Screen for Agonists (AID 488981). Also: 0% is about no effect. A digest of the protocol:
(§1)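 Tetracycline-induced HEK293 Trex D1 cells with forced coupling to calcium, loaded with no-wash calcium dye; kinetic fluorescence read 180 s after compound addition for agonism, then a further 180 s after an EC20 dopamine challenge for potentiation.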

For assay [14] the target is unchanged. As to the kind of experiment: HTS Assay for Allosteric Agonists of the Human D1 Dopamine Receptor: Primary Screen for Potentiators (AID 488982). Also: 0% is about no effect. In a few lines: as §1
For assay [15] the target is unchanged. As to the kind of experiment: HTS Assay for Allosteric Agonists of the Human D1 Dopamine Receptor: Primary Screen for Antagonists (AID 488983).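 Also: calcium flux response to an EC80 dopamine challenge measured with no-wash dye; % is scaled to controls: 0 for no effect and ±100 for the full control effect; nearly all actives have a fitted effect of over 65% in size.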 In a few lines: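 Kinetic fluorescence at 1 cycle/sec tracked intracellular calcium in force-coupled, tetracycline-inducible HEK293 T-REx D1 cells. Loss of response to an EC80 dopamine dose, given 180 s after compound, marked antagonists.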

The target in assay [16] is ATP-dependent 6-phosphofructokinase (Trypanosoma brucei brucei) (UniProt O15648). The assay is described as follows: qHTS Assay to Find Inhibitors of T. brucei phosphofructokinase: hit validation (AID 492961). Also: series mostly up to about 51 µM; % is scaled to controls: 0 for no effect and ±100 for the full control effect. In a few lines:
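Luminescence from ADP-Glo reports ADP generated as T. brucei PFK (1.25 nM) phosphorylates 0.5 mM fructose-6-phosphate using 0.1 mM ATP. Reactions ran 45 min at room temperature, pH 8.0.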

Assay [17] in a line: Validation screen for small molecules that induce genotoxicity in human embryonic kidney (HEK293T) cells expressing luciferase-tagged ELG1 (AID 493106). Also: 0% is about no effect. In a few lines: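 Cells were dispensed at 2,000 per well, then 23 nL compound or DMSO was pinned in. After 16 hr at 37 °C and 5% CO2, ONE-Glo reagent was added. Luciferase activity was measured following 30 min at room temperature.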

In assay [18] the target is ATPase family AAA domain-containing protein 5 (Homo sapiens) (UniProt Q96QE3). As to the kind of experiment: Validation screen for small molecules that inhibit ELG1-dependent DNA repair in human embryonic kidney (HEK293T) cells expressing luciferase-tagged ELG1 (AID 493107).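 Also: cells co-treated with the DNA-damaging agent 5-fluorouridine alongside compound; series mostly up to about 46 µM; % is scaled to controls: 0 for no effect and ±100 for the full control effect; inhibitors lower the ELG1-luciferase luminescence signal; nearly all actives have a fitted effect of over 70% in size.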 In a few lines: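 Cells are dispensed in 1536-well format, then 5-fluorouridine and compound are pinned in. After a 16 hr incubation at 37 °C and 5% CO2, ONE-Glo is added and luciferase measured on a CCD imager.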

A short description of assay [19]: Nrf2 qHTS screen for inhibitors: Validation (AID 493153; active = well fitted inhibition curve with a large enough effect in the main read-out, with a control signal flat, not every such curve was filed as active). The settings on record: viability change: measured here: cytotoxicity max response. A digest of the protocol:
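A549 ARE_Fluc, 5% FBS OPTI-MEM; cpd titration, 18-24 h, 37°C/5% CO2. Read 1: CellTiter-Fluor (Ex 405/Em 525), cytotox. Read 2: luciferase lum, Nrf2 activity.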

The nature of assay [20]: qHTS for Inhibitors of Cell Surface uPA Generation: Validation Assay (AID 493164).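 Also: RAW 264.7 macrophage cells exposed to compound for 18 h; 0% is about no effect.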 A digest of the protocol:
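ATP-Lite luminescence read-out: ATP remains high when uPA activity-dependent LF translocation into the cytoplasm is blocked. RAW 264.7 cells, 18 h compound exposure at 37 C; 7-point titration, 2.45 nM to 38.3 uM final.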

Records with an inconclusive call do not appear. Calls of active or inactive are those of the source. Unless noted, calls follow the shape of the dose curve; as a rule, active = well fitted curve in the direction sought with a large enough effect; inconclusive = small, poorly fitted or top-dose-only effect, or another doubt; inactive = no such curve, though single readings can be large; an effect the other way counts as inactive or inconclusive.

Chromobox protein homolog 1 (Homo sapiens), sequence (P83916 whole entry, looked up): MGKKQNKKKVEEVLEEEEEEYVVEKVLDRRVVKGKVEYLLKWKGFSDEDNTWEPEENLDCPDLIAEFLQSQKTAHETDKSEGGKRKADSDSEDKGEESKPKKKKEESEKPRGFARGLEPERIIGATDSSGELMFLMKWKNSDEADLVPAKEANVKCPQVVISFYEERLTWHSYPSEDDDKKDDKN
D(1A) dopamine receptor (Homo sapiens), sequence (P21728 whole entry, looked up): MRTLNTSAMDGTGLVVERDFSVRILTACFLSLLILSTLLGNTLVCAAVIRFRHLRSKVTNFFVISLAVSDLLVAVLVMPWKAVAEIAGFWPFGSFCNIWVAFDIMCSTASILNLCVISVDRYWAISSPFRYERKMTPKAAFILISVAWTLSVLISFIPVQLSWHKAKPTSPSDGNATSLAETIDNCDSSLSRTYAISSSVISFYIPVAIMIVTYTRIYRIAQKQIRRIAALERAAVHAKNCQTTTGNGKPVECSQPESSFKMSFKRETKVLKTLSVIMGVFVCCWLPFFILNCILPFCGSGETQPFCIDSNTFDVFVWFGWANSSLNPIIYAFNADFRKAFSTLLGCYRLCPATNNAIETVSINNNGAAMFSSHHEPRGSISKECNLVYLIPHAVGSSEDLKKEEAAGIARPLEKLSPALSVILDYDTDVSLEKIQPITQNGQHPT
Methanococcus maripaludis chaperonin (MmCpn), sequence (Q6LX38 1-543): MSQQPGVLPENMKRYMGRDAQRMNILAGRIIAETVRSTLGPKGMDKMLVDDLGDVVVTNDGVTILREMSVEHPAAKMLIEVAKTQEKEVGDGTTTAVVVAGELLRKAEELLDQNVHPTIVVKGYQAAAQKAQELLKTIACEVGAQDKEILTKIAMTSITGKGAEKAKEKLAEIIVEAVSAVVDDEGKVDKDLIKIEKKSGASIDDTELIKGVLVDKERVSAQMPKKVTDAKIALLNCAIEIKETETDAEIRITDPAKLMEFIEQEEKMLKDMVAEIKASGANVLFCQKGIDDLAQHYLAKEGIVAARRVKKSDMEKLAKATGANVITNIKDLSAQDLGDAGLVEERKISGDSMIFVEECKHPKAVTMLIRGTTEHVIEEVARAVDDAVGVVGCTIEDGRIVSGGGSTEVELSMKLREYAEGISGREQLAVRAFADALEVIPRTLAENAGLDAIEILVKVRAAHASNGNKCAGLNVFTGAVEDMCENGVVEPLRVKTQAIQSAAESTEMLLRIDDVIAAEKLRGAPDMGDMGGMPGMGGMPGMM
Flap endonuclease 1 (Homo sapiens), sequence (P39748 whole entry, looked up): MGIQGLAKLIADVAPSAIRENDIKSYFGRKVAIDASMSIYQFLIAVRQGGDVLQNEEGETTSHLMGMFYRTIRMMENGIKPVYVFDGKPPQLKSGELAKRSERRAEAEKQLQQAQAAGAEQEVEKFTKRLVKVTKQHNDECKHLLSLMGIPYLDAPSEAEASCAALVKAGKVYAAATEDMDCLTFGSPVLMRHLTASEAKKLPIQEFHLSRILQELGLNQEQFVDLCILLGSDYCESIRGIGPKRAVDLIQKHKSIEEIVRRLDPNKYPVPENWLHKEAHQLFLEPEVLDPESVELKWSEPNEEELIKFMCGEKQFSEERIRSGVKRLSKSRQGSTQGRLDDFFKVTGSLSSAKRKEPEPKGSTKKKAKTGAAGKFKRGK
M-phase phosphoprotein 8 (Homo sapiens), sequence (Q99549 whole entry, looked up): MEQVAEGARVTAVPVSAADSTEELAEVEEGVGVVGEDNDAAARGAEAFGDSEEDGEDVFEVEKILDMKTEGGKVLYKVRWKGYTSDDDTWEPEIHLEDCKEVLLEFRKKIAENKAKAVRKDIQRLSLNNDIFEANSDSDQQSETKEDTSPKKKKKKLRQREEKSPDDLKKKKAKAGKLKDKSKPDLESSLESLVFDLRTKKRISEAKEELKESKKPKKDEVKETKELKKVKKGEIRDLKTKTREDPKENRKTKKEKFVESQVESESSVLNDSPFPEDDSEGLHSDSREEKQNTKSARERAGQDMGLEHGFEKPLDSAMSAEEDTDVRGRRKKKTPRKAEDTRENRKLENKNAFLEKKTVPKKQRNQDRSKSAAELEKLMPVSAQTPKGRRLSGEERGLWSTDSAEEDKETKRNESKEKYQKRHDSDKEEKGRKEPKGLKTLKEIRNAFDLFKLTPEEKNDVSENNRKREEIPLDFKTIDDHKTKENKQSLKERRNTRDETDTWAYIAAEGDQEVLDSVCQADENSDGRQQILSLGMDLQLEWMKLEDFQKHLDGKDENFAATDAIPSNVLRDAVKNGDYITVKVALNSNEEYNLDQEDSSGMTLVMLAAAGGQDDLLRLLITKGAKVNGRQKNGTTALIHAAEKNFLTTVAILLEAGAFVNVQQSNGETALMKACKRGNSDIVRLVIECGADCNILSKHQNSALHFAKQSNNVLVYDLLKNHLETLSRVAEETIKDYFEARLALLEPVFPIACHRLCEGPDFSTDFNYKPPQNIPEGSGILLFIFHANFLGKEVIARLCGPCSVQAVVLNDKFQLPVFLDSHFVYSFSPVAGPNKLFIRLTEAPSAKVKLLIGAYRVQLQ
Thioredoxin reductase 1, cytoplasmic (Rattus norvegicus), sequence (O89049 whole entry, looked up): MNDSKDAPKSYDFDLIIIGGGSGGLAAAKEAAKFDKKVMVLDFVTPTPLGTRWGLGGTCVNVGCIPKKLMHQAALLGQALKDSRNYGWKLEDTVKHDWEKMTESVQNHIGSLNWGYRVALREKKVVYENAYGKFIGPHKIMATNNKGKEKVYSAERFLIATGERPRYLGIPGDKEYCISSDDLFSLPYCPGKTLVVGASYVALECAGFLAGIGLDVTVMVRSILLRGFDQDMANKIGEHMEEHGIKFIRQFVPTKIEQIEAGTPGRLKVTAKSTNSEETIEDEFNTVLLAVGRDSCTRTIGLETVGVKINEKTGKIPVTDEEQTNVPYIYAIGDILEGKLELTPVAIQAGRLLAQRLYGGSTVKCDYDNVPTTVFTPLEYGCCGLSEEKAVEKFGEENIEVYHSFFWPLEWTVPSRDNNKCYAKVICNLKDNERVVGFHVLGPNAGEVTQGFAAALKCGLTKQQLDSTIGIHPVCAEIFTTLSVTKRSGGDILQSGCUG

On to `CCN(CC)CCOC(=O)c1ccc(N)cc1`, for which the result in assay [1], in assay [2], in assay [3], in [5], in assay [8] and in assay [11] was inactive. Moreover, the result in assay [12], in [13], in assay [14], in assay [16], in assay [18] and in assay [19] was inactive. The call in [20] was inactive. In addition, the Potency entry in assay [4], in assay [6], in [7], in [9], in assay [10] and in assay [15] was “inactive” in each case. For the same compound, the Potency result in assay [17] is “inactive”. The viability change in assay [19] amounted to 0.523%.
`CCCNC(=O)NS(=O)(=O)c1ccc(Cl)cc1`: the result in assay [1], in assay [2], in assay [5], in [8], in assay [11] and in assay [12] was inactive. The call in [13], in assay [14], in [18], in [19] and in [20] was inactive. Further, the Potency entry in [4], in assay [6], in assay [7], in assay [9], in [10] and in assay [15] was “inactive” each time. In addition, the Potency entry in [17] was “inactive”. Also, in assay [19], the viability change was -0.767%.
With `NC(N)=Nc1nc(CSCC/C(N)=N/S(N)(=O)=O)cs1`, the outcome in assay [1], in assay [2], in [5], in [8], in assay [11] and in [12] was inactive. Further, the outcome in [13], in [14], in assay [18], in assay [19] and in assay [20] was inactive. The Potency result in assay [4], in [6], in [7], in assay [9], in assay [10] and in assay [15] was “inactive” each time. In assay [17], the Potency entry is “inactive”. Moreover, in [19], the viability change was -0.651%.
With `CC(=O)N[C@@H](CS)C(=O)O`, the outcome in [1], in assay [2], in [3], in assay [5], in assay [8] and in assay [11] was inactive. The result in [12], in assay [13], in assay [16], in assay [18], in assay [19] and in [20] was inactive. Besides, the Potency result in [4], in [6], in assay [7], in assay [9], in [10] and in assay [15] was “inactive” throughout. For the same compound, the Potency result in [17] is “inactive”. In addition, the viability change in assay [19] was determined as 13.1%.
For `CN(C)CCC(c1ccccc1)c1ccccn1` (configuration not stated), the compound was called inactive in [1], in assay [2], in assay [3], in [5], in [11] and in [12]. In addition, the compound was called inactive in [13], in assay [14], in assay [16], in assay [18], in assay [19] and in assay [20]. Further, the Potency entry in [4], in assay [6], in assay [7], in [9], in assay [10] and in assay [15] was “inactive” in each case. Moreover, in assay [17], the Potency result was “inactive”. In addition, the viability change in assay [19] was determined as 3.7%.
For `O=C1NCC2(CCN(CCc3ccccc3)CC2)O1`, the outcome in [1], in [2], in assay [5], in assay [8], in assay [11] and in [12] was inactive. For the same compound, the result in [13], in [14], in assay [16], in [18], in assay [19] and in assay [20] was inactive. For the same compound, the Potency entry in assay [4], in assay [6], in assay [7], in assay [9], in assay [10] and in [15] was “inactive” each time. Moreover, in assay [19], the viability change amounted to 1.8%.
As to `Cc1cccc(C)c1OCC(C)N` (configuration not stated), the compound was called inactive in assay [1], in assay [2], in assay [5], in [8], in assay [11] and in assay [12]. The compound was classed as inactive in [13], in [14], in assay [16], in [18], in [19] and in assay [20]. Moreover, the Potency result in assay [4], in [6], in [7], in assay [9], in assay [10] and in assay [15] was “inactive” in each case. The Potency result in assay [17] was “inactive”. The viability change in assay [19] is -6.18%.
In the case of `NCCS`, the call in [1], in assay [2], in assay [3], in [5], in assay [8] and in [11] was inactive. Further, the outcome in assay [12], in [13], in assay [14], in assay [16], in assay [18] and in assay [19] was inactive. The call in assay [20] was inactive. The Potency result in [4], in [7], in assay [9], in [15] and in assay [17] was “inactive” each time. Further, the viability change in assay [19] was -10.7%.

(Values after PubChem BioAssay (NCATS).)
